About 1,900 (0.58%) of roughly 330,000 compounds were called active.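 Rule for the calls: active = inhibition of aptamer binding above 40%, roughly 3 SD of noise, on plates passing a quality check; inactive = the rest.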 For the sample, actives were picked, then their nearest neighbours and some compounds at random.
These molecules were tested against Beta-adrenergic receptor kinase 1 (Homo sapiens) (UniProt P25098) (assay: compounds blocking aptamer binding on GRK2 – biochemical, human GRK2, bead flow cytometry, HTS, primary screen (AID 488847;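 note: median bead fluorescence of bound FAM aptamer so fluorescent compounds give negative values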)). Settings: FAM-aptamer displacement from GRK2, at 10 µM, stronger effect = higher value.
Chain of Beta-adrenergic receptor kinase 1 (Homo sapiens) (P25098 whole entry, looked up): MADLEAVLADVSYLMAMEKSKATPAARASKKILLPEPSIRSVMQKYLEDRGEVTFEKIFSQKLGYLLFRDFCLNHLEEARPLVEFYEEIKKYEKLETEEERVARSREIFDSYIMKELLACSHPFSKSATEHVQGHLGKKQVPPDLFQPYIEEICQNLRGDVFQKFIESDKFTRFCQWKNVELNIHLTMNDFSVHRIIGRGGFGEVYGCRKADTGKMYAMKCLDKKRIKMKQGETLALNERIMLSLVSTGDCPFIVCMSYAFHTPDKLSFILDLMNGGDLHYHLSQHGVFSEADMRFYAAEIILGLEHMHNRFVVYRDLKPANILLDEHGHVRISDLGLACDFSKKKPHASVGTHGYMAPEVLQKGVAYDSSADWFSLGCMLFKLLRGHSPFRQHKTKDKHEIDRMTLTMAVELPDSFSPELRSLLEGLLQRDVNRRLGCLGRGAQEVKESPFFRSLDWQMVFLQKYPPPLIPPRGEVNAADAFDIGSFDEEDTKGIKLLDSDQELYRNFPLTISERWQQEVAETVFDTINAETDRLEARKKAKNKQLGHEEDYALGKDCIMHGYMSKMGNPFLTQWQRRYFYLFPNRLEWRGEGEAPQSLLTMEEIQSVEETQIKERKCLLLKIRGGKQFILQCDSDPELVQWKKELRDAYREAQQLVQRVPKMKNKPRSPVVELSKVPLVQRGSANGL

Inhibition of aptamer binding, inactive:
CS(=O)(=O)c1ccc(-c2nnn(CC(=O)Nc3ccc4c(c3)OCCO4)n2)cc1 0%
O=C(CNC(=O)c1n[nH]c2ccccc12)Nc1cc(Cl)ccc1Cl 0%
Cc1ccc(-c2cc(=O)[nH]c(NCc3ccccc3)n2)cc1 2%
Cc1ccn2cc(C(=O)NC3CCN(Cc4ccccc4)CC3)nc2c1 0%
Cc1ccc(Sc2cc(C(=O)c3ccccc3C(=O)O)ccc2[N+](=O)[O-])cc1 0%
O=C(N/N=C/C=C/c1ccco1)c1cccs1 7%
O=C(Nc1ccccc1-c1nc2ccccc2[nH]c1=O)c1cccs1 1%
CCC(=O)Nc1ccccc1C(=O)N1CCN(Cc2ccccc2)CC1 2%
O=C(NC1CCCC1)C(c1ccc(N2CCOCC2)cc1)N(C(=O)c1ccco1)c1ccccc1F (centres undefined) 1%
CC(C)CN(C(=O)COC(=O)c1ccc(Cl)c(N)c1)c1c(N)n(Cc2ccccc2)c(=O)[nH]c1=O 1%
Cc1ccc(S(=O)(=O)C2(S(=O)(=O)c3ccc(C)cc3)CCCC2)cc1 0%
CC(=O)C(C)n1cnc2scc(-c3ccc(C)cc3)c2c1=O (centres undefined) 1%
Cc1ccc(CN2C(=O)N/C(=C/c3cc(C)n(-c4ccccn4)c3C)C2=O)cc1 1%
COc1ccccc1OCCNC(=O)c1cc([N+](=O)[O-])cc([N+](=O)[O-])c1 0%
O=C(CNC(c1ccccc1)c1ccccc1)Nc1ccc(F)cc1 1%
Cc1c(NC(=O)C(C)Oc2cccc(Cl)c2)c(=O)n(-c2ccccc2)n1C (centres undefined) 0%
COc1ccccc1S(=O)(=O)c1c(C)cc(C)[nH]c1=O 1%
CC(C)(C)OC(=O)N/N=C/c1ccc(C(=O)O)cc1 0%
COCCn1c(N)c(N(Cc2ccccc2)C(=O)C2CCCCC2)c(=O)[nH]c1=O 0%
CN(CC(=O)N1CCN(c2ccccc2)CC1)S(=O)(=O)c1cccs1 0%
O=C(CSc1nc2ccccc2c(=O)n1-c1ccc(F)cc1)NC1CC1 0%
CCOc1ccc(C(=O)NCCCN2CCCC2=O)cc1 2%
CCn1nc(NC(=O)c2ccco2)c2cc3ccc(C)cc3nc21 0%
OC(COc1ccc(Br)cc1)CN1CCCC1 (centres undefined) 0%
O=S(=O)(c1ccc(OCC(O)CN2CCN(c3ccccc3Cl)CC2)cc1)N1CCOCC1 (centres undefined) 0%
O=C(N/C(=C/c1ccc(Cl)cc1)C(=O)N1CCCCC1)c1ccco1 0%
Cc1nn(C)c(Cl)c1CN1CCC(n2nccc2NC(=O)C2CCCC2)CC1 4%
Cc1cc(C)c2nc(N3CCC(C(=O)NCCN4CCOCC4)CC3)sc2c1 1%
O=C(c1ccccc1)c1ccc(C(=O)N2CCN(c3ccccc3)CC2)cc1 1%
S=C(Nc1cccnc1)Nc1ccccn1 1%
CC(C)(C)NC(=O)Cn1nnc(-c2ccccc2Cl)n1 2%
O=S(=O)(Nc1cccc(-c2ccc(N3CCOCC3)nn2)c1)c1ccc(Cl)c(Cl)c1 0%
CC(=O)c1ccc(N2CCN(C(=O)CCc3ccccc3)CC2)cc1 0%
CCC(C)(C(=O)Nc1ccccc1C)N(C(=O)CNC(C)=O)c1ccc(C)cc1 (centres undefined) 1%
CC1(c2ccccc2)CC(C)(C)N(C(=O)c2cc([N+](=O)[O-])cc([N+](=O)[O-])c2)c2ccccc21 (centres undefined) 0%
C=CC1=C(C(=O)O)N2C(=O)[C@@H](NC(=O)/C(=N/OCC(=O)O)c3csc(N)n3)[C@H]2SC1 0%
COc1ccc(C2CC(c3ccc([N+](=O)[O-])cc3)=NN2C(C)=O)cc1 (centres undefined) 0%
Cc1cccc(N2C(=O)c3ccc(C(=O)Nc4cccc(C(=O)O)c4)cc3C2=O)c1 0%
O=C(NCc1ccccc1)[C@H]1C[C@@H]1[C@H](NP(=O)(c1ccccc1)c1ccccc1)c1ccccc1 0%
COc1ccc(CN2CCN(Cc3cn(C)nc3-c3ccccc3)CC2CCO)c(C)c1C (centres undefined) 0%
Cc1ccccc1C(=O)N1CCC(C(=O)Nc2ccc(S(=O)(=O)N(C)C(C)C)cc2)CC1 0%
O=C(CN1CCN(S(=O)(=O)c2ccc(Cl)s2)CC1)NCc1ccc(Cl)cc1 2%
O=C(c1cccc(S(=O)(=O)N2CCCC2)c1)N(Cc1ccco1)C1CCS(=O)(=O)C1 (centres undefined) 4%
Cc1nc(Nc2ccc(S(=O)(=O)N3CCCC3)cc2)c2nnn(Cc3ccccc3)c2n1 0%
CN(CC(=O)Nc1ccc(C(N)=O)cc1)S(=O)(=O)c1ccc2c(c1)OCCO2 0%
C=CCOc1ccc(/C=C2\SC(=S)N(CCC(=O)O)C2=O)cc1 0%
C/C=C(/C)C(=O)Nc1cccc(C2=NOC3(C2)C[C@@H](C(N)=O)N(C(=O)C2(C)CC2)C3)c1 (some centres undefined) 1%
CCOC(=O)N1CCN(C(=O)c2ccc(CN(c3ccc(C)c(C)c3)S(C)(=O)=O)cc2)CC1 3%
C[C@H](NS(=O)(=O)c1ccc(Cl)cc1)C(=O)OCC(=O)N1CCOCC1 8%
CCC1(C(=O)c2ccccc2)C(c2cccc([N+](=O)[O-])c2)C1(C(=O)OC)C(=O)OC (centres undefined) 0%
CCOC(=O)c1cc2c(ccn2C)n1CC(=O)N1CCC(C)CC1 1%
COc1nc(NC2CCCCC2)nc(N2CCCCCC2)n1 1%
CCN(CC(=O)NCc1ccc(Cl)cc1)C(=O)c1c(C)noc1C 0%
CCN1CCN(CC(=O)Nc2sc3c(c2C#N)CCC3)CC1 0%
COc1ccc(CNC(=O)COc2ccccc2C(=O)c2cnn(-c3ccccc3)c2)cc1OC 1%
Cc1ccc(S(=O)(=O)NCCSC(C)(C)C)cc1 1%
C=CCSc1nc2c(c(=O)[nH]1)C(C(C)C)C(C#N)=C(N)O2 (centres undefined) 2%
Cc1ccc(NC(=O)COC(=O)CNC(=O)c2ccc(Cl)cc2Cl)cc1S(=O)(=O)N1CCOCC1 2%
COc1cc(/C=N/NC(=O)c2cc(C)n(-c3ccc(F)cc3)c2C)cc(OC)c1O 0%
CC(C)CC(=O)Nc1ccc(Cc2ccncc2)cc1 0%
COc1ccc(NC(=O)Cn2ncn3c(cc4ccccc43)c2=O)c(OC)c1OC 1%
Cc1cccc(NC(=S)NCc2ccc3[nH]c4c(c3c2)CCCC4)c1 0%
COC(=O)c1ccc(S(=O)(=O)NCc2ccccc2)n1C 2%
CC(OC(=O)/C=C/c1ccccc1)C(=O)NC1CCCCC1C (centres undefined) 0%
CCCC/S(C)=N/S(=O)(=O)c1ccc(C)cc1 (centres undefined) 1%
CCC(=O)c1ccc(OCC(=O)OCC(=O)N2CCc3ccccc3C2)cc1 3%
Cc1ccc(S(=O)(=O)N2CCN(CC(=O)N/N=C/c3cc([N+](=O)[O-])ccc3Cl)CC2)cc1 0%
CN1C(=O)CC(N2CCN(c3ccccn3)CC2)C1=O (centres undefined) 1%
NC(=O)CC(NC(=O)Cc1cccc2ccccc12)c1ccc(NCc2cc(F)ccc2F)c([N+](=O)[O-])c1 (centres undefined) 1%
CC(C)c1ccc(Nc2nnc(SCC(=O)c3nnc(-c4ccccc4)o3)s2)cc1 0%
Cc1ccc2c(c1)C1CN(C)CCC1N2S(=O)(=O)c1ccc(Oc2ccc([N+](=O)[O-])cc2)cc1 (centres undefined) 0%
OC(COc1ccc2c(c1)CCC2)CN1CCN(c2cccc(Cl)c2)CC1 (centres undefined) 0%
CCN1C(=O)/C(=C\N2CCN(c3cccc(Cl)c3)CC2)SC1=S 3%
CO/N=C(/CS(=O)(=O)c1ccc(Br)cc1)c1ccc(OC)cc1 2%
CCC(C)N1C(=O)S/C(=C/c2ccc(Sc3nc4ccccc4[nH]3)o2)C1=O (centres undefined) 1%
Cc1ncc(CC(=O)n2cc(C(=O)c3cc(Cl)ccc3O)cn2)s1 6%

Inhibition of aptamer binding, active:
CC(=O)N1CC[n+]2c(-c3ccc([N+](=O)[O-])cc3)csc21 92%
O=C(c1cnn(-c2ccc(Cl)cc2)c1)c1ccccc1O 47%
O=C(NNc1ncnc2c1cnn2-c1ccccc1)c1ccco1 97%
Cc1nc(Nc2ccccc2F)c2nnn(Cc3ccccc3Cl)c2n1 47%
O=C(c1ccc(Cl)cc1)c1ccc(OCC(O)CN2CCCCC2)cc1 (centres undefined) 43%
Cc1ccc(-c2nn(-c3ccccc3)cc2/C=C2\SC(=S)N(CCCCCC(=O)O)C2=O)o1 48%
CC[N+](C)(CC)CCC[n+]1c(-c2ccccc2)c2cc(N)ccc2c2ccc(N)cc21 62%
Cc1nnc(SCC(=O)N2c3ccccc3C(C)(c3ccc(Cl)cc3)CC2(C)C)s1 (centres undefined) 72%
COC(=O)c1ccc(C)c(NC(=O)C2CC(=O)N(C3CCCC(C)C3C)C2)c1 (centres undefined) 63%
CC1CCN(C(=S)NC2CC3CCC2C3)CC1 (centres undefined) 67%
CN=C(Nc1cccc(S(=O)(=O)N2CCOCC2)c1)c1ccccc1 79%
CCOc1ccccc1C(=O)NCc1ccco1 50%
COc1ccc(Nc2nc(-c3cccnc3)nc3ccccc23)cn1 60%
O=[N+]([O-])c1cc(Cl)cc(/C=N/NC(=S)Nc2cc(S(=O)(=O)N3CCOCC3)ccc2Cl)c1O 98%
COc1ccc(Cl)cc1NC(=O)CCS(=O)(=O)c1ccc(Br)cc1 89%
CCOC(=O)C(C)n1cnc2scc(-c3ccc(C)c(C)c3)c2c1=O (centres undefined) 64%
COc1cccc(CN(C)CC(=O)Nc2sc3c(c2C#N)CCC3)c1 94%
O=C(Nc1nnc(-c2ccccc2)o1)c1cccc(S(=O)(=O)N2CCOCC2)c1 49%

— PubChem BioAssay AID488847 (NMMLSC, 2010)
